In the library only some 2.3% were active in any assay of this set; here they are far more common.
FUS yeast rescue = qHTS for Suppressors of FUS Proteinopathy: Primary screen using FUS-linked yeast assay. S. cerevisiae FUS-expressing, growth rescue, OD600, 24 h. Potency, µM (highest dose often 76.6 µM), usual class: activators. 0.24% of 390,000 active;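 also: plate controls were DMSO vehicle for no effect and reference control for full effect; nearly all actives have a fitted effect of over 55% in size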
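Yeast expressing FUS under galactose induction, OD 0.005 in 2% galactose medium; compounds in a dilution series, 24 h at 30C. Growth rescue by absorbance at 600 nm; CP55940 positive control, DMSO negative.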
Abeta yeast res = qHTS for compounds that reverse cellular toxicity of Amyloid beta (A-beta) peptide in yeast: Primary Screen; 0.063% of 410,000 active; Potency, µM (highest dose often 46.1 µM), actives largely listed as activators; yeast expressing A-beta42, growth rescue, OD600, 48 h; response scale: 0% DMSO, 100% iron-clioquinol control; also: nearly all actives have a fitted effect of over 55% in size
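Yeast growth medium received pinned compounds, then yeast cells expressing toxic A-beta were added; plates incubated at 30 C for 48 hr. Growth read as absorbance at 600 nm, normalized to DMSO and equimolar FeCl3 plus clioquinol controls.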
TDP43 rescue = qHTS of TDP-43 Inhibitors. TDP-43 expressing yeast growth rescue, BacTiter-Glo, 24 h. Potency, µM (series often up to 46.1 µM), for inactives: at the highest dose growth rescue (activation), most hits filed as activators. 1.8% of 410,000 active; also: % of control where 0% means no effect; nearly all actives have a fitted effect of over 50% in size
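Yeast cells expressing TDP-43 under galactose induction are exposed to compounds for 24 hr at 30 deg C. BacTiter-Glo luminescence measures growth, so protective compounds score as activators.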
aSyn rescue = qHTS of alpha-syn Inhibitors. Yeast expressing alpha-synuclein, growth rescue, BacTiter-Glo, 24 h. Potency, µM (doses to about 46.1 µM), for inactives: at the top dose growth rescue (activation), usual class: activators. 0.14% of 370,000 active; also: % of control where 0% means no effect; nearly all actives have a fitted effect of over 65% in size
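Rescue of yeast growth: cells expressing toxic alpha-synuclein, induced in galactose at OD600 0.02, incubated with compound 24 h at 30 C. ATP luminescence quantified growth; inhibitors of toxicity appear as activators.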
Chronic BCR inh = qHTS Assay to Find Inhibitors of Chronic Active B-Cell Receptor Signaling; 0.05% of 340,000 active; AID 493014, 2011; Potency, µM (top dose mostly 46.1 µM), without a hit: at the top dose activity change, negative = inhibition, usual class: inhibitors; ABC-DLBCL IkBa-CBG/CBR reporter, luminescence ratio, 4 h; active = well fitted inhibition curve with a large enough effect in the signal ratio, with a control signal flat, not every such curve was filed as active; inconclusive = small, poorly fitted or top-dose-only effect, or effect the other way, or a change in a side signal; the % refers to the signal ratio;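 also: plate controls were basal doxycycline-induced cells for no effect and cells given 10 µM MG132 for full effect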
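Doxycycline induced both beetle luciferases in TMD8 lymphoma cells; IKK-driven degradation limits the IkappaBalpha-fused green signal, while red luminescence normalises for cell number and nonspecific effects. Compounds tested up to 46 uM, 4 hrs.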
uPA surface inh = qHTS for Inhibitors of Cell Surface uPA Generation | cell surface uPA generation assay, qHTS | 0.31% of 330,000 active | Potency, µM (highest dose often 38.3 µM), inactives show top-dose activity change, negative = inhibition, hits mostly inhibitors; active = well fitted inhibition curve with a large enough effect; inconclusive = small, poorly fitted or top-dose-only effect; inactive = no such curve, though single readings can be large or run the other way; tested in mouse RAW 264.7 cells; also: % is scaled to controls: 0 for no effect and ±100 for the full control effect; nearly all actives have a fitted effect of over 55% in size
* hit, by the source's call; i = inactive; ? = inconclusive; . = no result shown; [ ] = another dose, or the depositor's remark. Unless noted, calls follow the shape of the dose curve; as a rule, active = well fitted curve in the direction sought with a large enough effect; inconclusive = small, poorly fitted or top-dose-only effect, or another doubt; inactive = no such curve, though single readings can be large; an effect the other way counts as inactive or inconclusive. Potency is read from the fitted curve at half-maximal effect.

SMILES | FUS yeast rescue | Abeta yeast res | TDP43 rescue | aSyn rescue | Chronic BCR inh | uPA surface inh
Cc1nc(SCC(=O)N(C)Cc2ccco2)c2c(C)c(C)sc2n1 | i | i | 22.4µM* | 4.1% | 3.1% | -13.4%
COc1ccc(-c2nc(CSCC(=O)N3CCN(c4cccc(C)c4)C(C)C3)c(C)o2)cc1OC (stereo unspecified) | ? | i | 22.4µM* | 7.9% | -11.6% | ?
O=S(=O)(NCCc1ccccc1)c1ccc(Br)s1 | i | i | ? | 5.4% | 4.6% | 0.0%
CC(Cc1cccs1)NC(=S)Nc1ccc(Cl)c(Cl)c1 (stereo unspecified) | i | 11.2µM* | -16.7%[0.397 µM] | -0.3% | ? | 3.4%
CN1CCN(S(=O)(=O)c2cccc(S(=O)(=O)c3ccc(Cl)c(Cl)c3)c2)CC1 | i | i | 10.7% | 3.4% | 3.4% | 2.7%
N#C/C(=N\Nc1cccc(C(F)(F)F)c1)C(=O)c1ccsc1 | i | i | 10µM* | -23.7% | ? | ?
O=C(NC(=S)NCc1ccccc1)c1cccc(Cl)c1 | i | i | 15.8µM* | 1.1% | -6.7% | -0.8%
COc1cccc(-c2nnc(NC(=O)c3ccc(Cl)s3)o2)c1 | i | ? | 10µM* | ? | ? | ?
Cn1ccc(C(=O)Nc2sc3c(c2C#N)CCC3)n1 | i | i | 9.9% | 2.0% | 1.9% | 9.2%
N/C(=N\OC(=O)c1ccc2ccccc2c1)c1cccc([N+](=O)[O-])c1 | i | i | 22.4µM* | -34.3% | ? | 5.3%
Cc1ccc(SCc2cc(=O)n3ccsc3n2)c(C)c1 | . | . | . | . | 0.5% | .
O=C1CC(c2cc(Br)ccc2F)c2cc3c(cc2N1)CCC3 (stereo unspecified) | i | i | -23.7% | 4.47µM* | -2.1% | .
Cc1cccc(N2CCN(C(=O)C3CCN(C(=O)c4cc5sccc5n4C)CC3)CC2C)c1 (stereo unspecified) | 31.6µM* | ? | 19.8% | . | . | .
CCOC(=O)CNC(=S)N(CCCN1CCCC1)Cc1cccs1 | i | i | 3.5%[0.397 µM] | 6.7% | 0.6% | -2.0%
CC12CC3CC1C(C(=O)O2)C3C(=O)O (stereo unspecified) | . | i | -4.3% | 1.8% | . | -7.2%
CC(C(=O)Nc1ccccc1Br)c1ccc([N+](=O)[O-])cc1 (stereo unspecified) | i | i | 10.1% | 6.7% | 3.9% | ?
CCc1ccc(NC(=O)C(C)OC(=O)C2CCC(=O)N2)cc1 (stereo unspecified) | i | i | -9.0% | -0.6% | -17.5% | 0.3%
COc1cccc(C(Nc2ccccc2)c2ccc3ccc(C)nc3c2O)c1 (stereo unspecified) | i | ? | 22.4µM* | 17.8µM* | . | .
O=C(Nc1nnc(-c2ccc(Cl)cc2)o1)c1nc2ccccc2s1 | i | i | ? | 17.8µM* | 5.9% | 4.4%
O=C1CC(N2CCN(c3ccc(Cl)cc3)CC2)C(=O)N1c1ccccc1 (stereo unspecified) | i | ? | 9.3% | 1.6% | 1.8% | 7.1%
O=C1C(SCCO)=C(SCCO)C(=O)c2ccccc21 | i | i | 22.4µM* | -80.3% | ? | -100.5%
O=C(CSc1nc2c([nH]c3ccccc32)c(=O)n1-c1ccccc1F)Nc1ccccc1C(F)(F)F | i | i | 20.7% | . | . | .
COc1cccc(C(=O)Nc2cccc(-c3cn4ccsc4n3)c2)c1OC | i | i | 12.6µM* | . | . | .
Nc1ccc(N2CCN(c3ccccc3)CC2)c(F)c1 | i | i | 22.4µM* | 0.8% | ? | .
Brc1ccc(-c2ccc(/C=N/Nc3nncc(-c4ccccc4)n3)o2)cc1 | i | i | -11.6% | 0.6% | ? | -1.6%
Cc1cc2cc(CNC(=O)c3ccc(S(=O)(=O)N4CCCCC4)cc3)ccc2[nH]1 | ? | i | 0.0% | -10.9% | 6.2% | 4.2%

High-throughput results (PubChem BioAssay)
